# Assay outcomes (PubChem BioAssay)
# Pf growth 48h: inhibits P. falciparum growth in the first generation, 48 h; P. falciparum luciferase growth in erythrocytes, 48 h; Potency, µM (doses to about 28.7 µM), most hits filed as inhibitors; 310,000 compounds, 5.9% hits
#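 Firefly luciferase activity from engineered P. falciparum reports growth; inhibitors lower the luminescent signal. Cultures contained 2% hematocrit erythrocytes at 0.1% final parasitemia.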
# Pf growth 96h: P. falciparum growth inhibition at 96 hour, primary screen for plastid delayed-death inhibitors | AID 504834 | 320,000 compounds, 6.9% hits | Potency, µM (top dose mostly 28.7 µM), usual class: inhibitors | P. falciparum luciferase reporter growth, 96 h
#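 Luminescence readout: decreased luciferase signal marks inhibited growth of reporter-expressing P. falciparum in infected red cells (2% hematocrit, 0.05% parasitemia final), exposed to compound two generations (96 h, 37 C, 5% CO2).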
# Shiga toxin inh: blocks Shiga toxin action in Vero cells; 290,000 compounds, 9.2% hits; Vero cells, Shiga toxin protein synthesis inhibition reporter; AID 2315; inhibition, % at 38.7 µM; in the data active means inhibition mostly above about 28%, no sharp cut-off; inactive means mostly below about 43%
# Cycloheximide cs: counter-screen hit for Shiga toxin inhibitors, cycloheximide | cell reporter, cycloheximide protein synthesis inhibition counterscreen | max response, % | 300,000 compounds, 12% hits | AID 2314; in the data active means max response mostly above about 13%, no sharp cut-off; inactive means mostly below about 14%; further: read at 38.3 µM for the half of the compounds with a filed dose
# NS1 inh: inhibitors of influenza NS1 protein function. Potency, µM (highest dose often 46.1 µM). 270,000 compounds, 0.4% hits. AID 2326; calls by dose curve; further: actives are rising curves; nearly all actives have a fitted effect of over 50% in size
#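 S. cerevisiae expressing influenza A NS1, grown in glucose, washed, then diluted 1:100 into pH 6.0 -URA galactose medium with 23 nl compound. Growth recovery read as OD600; NS1-free strain serves as control.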
# Numbers stand for hits; 0 = inactive; ? = inconclusive; - = not tested or not shown; ! = not confirmed by another sample; [ ] = dose if it differs, or a comment. In the library only some 21% were active in any assay of this set; here they are far more common. Unless noted, the call rests on the fitted dose curve; in most records, active means well fitted inhibition curve with a large enough effect; inconclusive means small, poorly fitted or top-dose-only effect, or another doubt; inactive means no such curve, though single readings can be large or run the other way.
SMILES,Pf growth 48h,Pf growth 96h,Shiga toxin inh,Cycloheximide cs,NS1 inh
Cc1cc(C)n(CCC(=O)N/N=C/c2ccc(Cl)c([N+](=O)[O-])c2)n1,0,0,0,0,0
O=C(O)c1ccccc1C(=O)c1ccc(-c2ccccc2)cc1,0,?,92,44,0
S=c1[nH]nc([C@@H]2C[C@H]2c2ccccc2)n1-c1ccccc1Cl,0,0,0,0,0
N#C/C(=C\c1cccs1)Sc1nc2ccccc2s1,0,0,44.0,30.9,0
CC(C)(C)C(=O)Nc1sc(-c2ccccc2)cc1C(=O)O,0,0,112,41,0
CC1CC(C)CN(Cc2nc(N)nc(Nc3ccccc3)n2)C1 (stereo not given),?,10µM,0,0,0
O=c1c2c3nc4ccccc4nc3n(CCN3CCOCC3)c2ncn1CCN1CCOCC1,-,-,-,-,0
Cc1c(OCC(F)(F)F)ccnc1CS(=O)c1nc2ccccc2[nH]1 (stereo not given),0,0,116!,27,0
O=C(Oc1ccccc1)c1cc2ccccc2oc1=O,0,0,0,0,-
Cc1ccccc1NC(=O)CSc1nnc(CNC(=O)c2ccco2)n1C,0,?,-,-,-
CSc1ccc(S(=O)(=O)N2CCC(C(=O)NCc3ccccn3)CC2)cc1,0,11.7µM,0,0,0
Cc1cc(C(=O)Nc2ccc(N3CCCC3)c(Cl)c2)ccc1[N+](=O)[O-],0,9.28µM,31.4,46.6,0
Cc1ccc(N(Cc2cc3ccccc3[nH]c2=O)S(=O)(=O)c2ccccc2)cc1,?,?,0,0,0
CCc1c(C(=O)NNC(=S)NCc2ccccc2)csc1C,0,0,0,0,0
CCOC(=O)CCc1nc2ccccc2[nH]c1=O,0,0,0,0,0
O=C(NNC(=O)c1cc2ccccc2oc1=O)c1ccccc1,0,0,61.8,19.6,0
O=C(Cc1ccc(Br)cc1)N1CCN(Cc2ccccc2)CC1,?,?,0,18.4,0
COc1ccc(N=C2SCC(=O)N2Cc2ccccc2)cc1,0,9.28µM,0,0,-
Cc1ccc(-n2ccn(CC(=O)NCCc3ccccc3)c(=O)c2=O)cc1C,0,0,0,33,0
Cc1oc(-c2cccs2)nc1CN1CCN(C(C)C)C(CCO)C1 (stereo not given),0,10.4µM,0,0,0
COc1ccc(Nc2nc(N)nc(CN3CCC(C)CC3)n2)cc1,0,0,0,0,-
O=C(c1ccc(Cl)cc1)N(c1ccccn1)C1CCCCC1,0[5.75 µM],0[5.75 µM],0,0,0
COc1ccccc1CCc1nnc(CCC(=O)N(C)Cc2cccc3cnccc23)o1,?,0,86,45,0
Cn1cnnc1Sc1ccc(C(F)(F)F)cc1[N+](=O)[O-],0,0,0,0,-
N#Cc1nc(Nc2cccc(Cl)c2)c2ncn(C3CCCC3)c2n1,0,?,-,-,-
SMILES,Pf growth 48h,Pf growth 96h,Shiga toxin inh,Cycloheximide cs,NS1 inh
ClC1(Cl)CC1CSc1nnc(-c2ccncc2)o1 (stereo not given),0,?,0,19.3,0
COc1ccc(-c2csc(NC3=NCCCCC3)n2)cc1,0,0,108.3,33.3,0
C/C(=C/C(=O)N1CCc2ccccc21)C(=O)O,0,?,0,0,0
Cc1ccc2nc(-c3ccc(NC(=O)c4ccc(N)cc4)c(S(=O)(=O)O)c3)sc2c1,-,-,-,-,0
Cc1ccc(NCC(=O)N/N=C/c2ccc(OC(=O)c3ccco3)cc2)cc1,0,0,0,0,0
COC(=O)c1c(NC(=O)CSc2ncnc3c2cnn3-c2ccccc2Cl)sc2c1CCCC2,?,?,0,0,0
O=C(Cn1cnc2c(cnn2-c2ccc(Cl)cc2)c1=O)NCCc1ccccc1,0,-,0,0,0
O=C(NC(=S)Nc1ccccc1Br)c1cccnc1,0,0,-,0,0
Cc1ccc(CSc2nnc(-c3ccncc3)n2N)cc1,0,0,0,0,0
O=C(COC(=O)c1ccc2c(=O)n3c(nc2c1)CCC3)NC1CCS(=O)(=O)C1 (stereo not given),0,0,0,0,0
CC(=O)Nc1ccc(OC(=O)N(C)c2ccc(C)cc2)cc1,?,9.3µM,0,0,0
Cc1cccc(-n2c(Cc3ccccc3)nnc2SCC(=O)N2CCOCC2)c1,-,4.1µM,0,0,0
Cc1cc(O)c(C)c(O)c1/C=N/NC(=O)c1cccnc1,?,0,0,0,0
CCCCCCCCCCCCCCCC[n+]1cccc(C(=O)N(CC)CC)c1,5.22µM,2.62µM,0,0,0
O=C(CN1C(=O)/C(=C\c2cccs2)SC1=S)Nc1cccc(C(=O)O)c1,0,?,53,0,0
C/C(=N/NS(=O)(=O)c1cccc([N+](=O)[O-])c1)c1ccc2c(c1)OCO2,0,0.828µM,0,0,0
CCOC(=O)N1CCN(c2nc(-c3ccc(OC)cc3)no2)CC1,0,0,62.0,26.0,0
CCOc1ccc(CN(C)C(=O)CNC(=O)c2cc(OC)c(OC)c(OC)c2)cc1,0,0,0,0,0
Cc1ccc(NC(=O)Cn2cccc2)c(Br)c1,0,-,45,0,0
Cc1ccc(S(=O)(=O)c2c(N)n(CCC(C)C)c3nc4ccccc4nc23)cc1,-,13µM,0,0,0
Cc1ccnc(NC2(C(F)(F)F)N=C3SCCN3C2=O)c1 (stereo not given),0,0,0,0,-
COc1ccc(-c2onc(C)c2-c2ccccc2)c(O)c1,-,0,0,0,0
CCn1c(SCC(=O)Nc2ccc3c(c2)OCCO3)nnc1-c1c[nH]c2ccccc12,?,?,0,12,0
CCOC(=O)Cn1c2ccccc2c2nc3ccccc3nc21,0,0,0,11.6,0
O=C(O)c1ccc(Nc2cnc3ccccc3n2)cc1,0,0,0,38.1,0
CCNS(=O)(=O)c1cc(OC)ccc1OC,-,?,0,0,0
CC(SCC(=O)O)c1nc2ccccc2[nH]1 (stereo not given),0,0,0,0,0
CS(=O)(=O)c1ccc2nc(NC(=O)Nc3cccc(Cl)c3)sc2c1,?,?,107,31,0
